# Measured values published in paper PMC8384837, “Expanding the binding specificity for RNA recognition by a PUF domain”.
# Legend:
# Experiment in all cases: yeast three-hybrid, YBZ-1, SC-Leu-His + 0.5 mM 3-AT, 4 days
# Conditions in all cases: tags: N-Gal4 AD-HA kept; label: inside an RPR1-promoter hybrid RNA with tandem MS2 sites; ssRNA
# PUM1 PUF domain R4-MRG = PUM1 PUF domain R4-MRG (Homo sapiens, UniProt Q14671 828-1176, N971M;H972R;Q975G)
# In short: (§1)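 Sequencing with Illumina followed PCR amplification of the repeat regions from transformants grown four days on SC-Leu (input) or SC-Leu-His + 0.5 mM 3-AT (selection). The transformants were strain YBZ-1 with a LexA–MS2 coat fusion and a HIS3 reporter, carrying Pumilio-1 PUF domain libraries and matching RNA elements. The interaction score is the log change in variant frequency from input to selection, computed in log2 with a pseudocount of 1 for absent variants.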
# PUM1 PUF domain R4-ARR = PUM1 PUF domain R4-ARR (Homo sapiens, UniProt Q14671 828-1176, N971A;H972R;Q975R)
# In short: as §1
# PUM1 PUF domain R4-DFC = PUM1 PUF domain R4-DFC (Homo sapiens, UniProt Q14671 828-1176, N971D;H972F;Q975C)
# In short: as §1
# PUM1 PUF domain R4-RYP = PUM1 PUF domain R4-RYP (Homo sapiens, UniProt Q14671 828-1176, N971R;H972Y;Q975P)
# In short: as §1
# PUM1 PUF domain R3-VRY = PUM1 PUF domain R3-VRY (Homo sapiens, UniProt Q14671 828-1176, C935V;Q939Y)
# In short: as §1
# PUM1 PUF domain R8-KWS = PUM1 PUF domain R8-KWS (Homo sapiens, UniProt Q14671 828-1176, N1122K;Y1123W;Q1126S)
# In short: as §1
# PUM1 PUF domain R5-THL = PUM1 PUF domain R5-THL (Homo sapiens, UniProt Q14671 828-1176, C1007T;R1008H;Q1011L)
# In short: as §1
# PUM1 PUF domain R3-LSA = PUM1 PUF domain R3-LSA (Homo sapiens, UniProt Q14671 828-1176, C935L;R936S;Q939A)
# In short: as §1
# PUM1 PUF domain R8-KKK = PUM1 PUF domain R8-KKK (Homo sapiens, UniProt Q14671 828-1176, N1122K;Y1123K;Q1126K)
# In short: as §1
# PUM1 PUF domain R4-SNQ = PUM1 PUF domain R4-SNQ (Homo sapiens, UniProt Q14671 828-1176, N971S;H972N)
# In short: as §1
# Chain of PUM1 PUF domain R4-MRG (Q14671 828-1176 N971M/H972R/Q975G): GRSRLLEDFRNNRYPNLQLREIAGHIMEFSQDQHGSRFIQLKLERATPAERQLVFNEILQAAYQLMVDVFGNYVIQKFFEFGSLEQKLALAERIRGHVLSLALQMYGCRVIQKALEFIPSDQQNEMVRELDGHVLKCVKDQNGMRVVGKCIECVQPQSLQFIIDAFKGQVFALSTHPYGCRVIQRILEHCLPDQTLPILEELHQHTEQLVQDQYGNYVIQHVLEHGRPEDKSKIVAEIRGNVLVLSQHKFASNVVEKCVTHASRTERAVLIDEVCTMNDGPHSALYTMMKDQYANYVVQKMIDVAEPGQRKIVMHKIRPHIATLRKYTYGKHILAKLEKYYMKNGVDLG
# Chain of PUM1 PUF domain R4-RYP (Q14671 828-1176 N971R/H972Y/Q975P): as the sequence (Q14671 828-1176 N971M/H972R/Q975G) above, with M144R, R145Y, G148P counted along it
# Chain of PUM1 PUF domain R3-LSA (Q14671 828-1176 C935L/R936S/Q939A): as the sequence (Q14671 828-1176 N971M/H972R/Q975G) above, with C108L, R109S, Q112A, M144N, R145H, G148Q counted along it
# Chain of PUM1 PUF domain R3-VRY (Q14671 828-1176 C935V/Q939Y): as the sequence (Q14671 828-1176 N971M/H972R/Q975G) above, with C108V, Q112Y, M144N, R145H, G148Q counted along it
# Chain of PUM1 PUF domain R5-THL (Q14671 828-1176 C1007T/R1008H/Q1011L): as the sequence (Q14671 828-1176 N971M/H972R/Q975G) above, with M144N, R145H, G148Q, C180T, R181H, Q184L counted along it
# Chain of PUM1 PUF domain R4-SNQ (Q14671 828-1176 N971S/H972N): as the sequence (Q14671 828-1176 N971M/H972R/Q975G) above, with M144S, R145N, G148Q counted along it
# Chain of PUM1 PUF domain R4-ARR (Q14671 828-1176 N971A/H972R/Q975R): as the sequence (Q14671 828-1176 N971M/H972R/Q975G) above, with M144A, G148R counted along it
# Chain of PUM1 PUF domain R8-KWS (Q14671 828-1176 N1122K/Y1123W/Q1126S): as the sequence (Q14671 828-1176 N971M/H972R/Q975G) above, with M144N, R145H, G148Q, N295K, Y296W, Q299S counted along it
# Chain of PUM1 PUF domain R8-KKK (Q14671 828-1176 N1122K/Y1123K/Q1126K): as the sequence (Q14671 828-1176 N971M/H972R/Q975G) above, with M144N, R145H, G148Q, N295K, Y296K, Q299K counted along it
# Chain of PUM1 PUF domain R4-DFC (Q14671 828-1176 N971D/H972F/Q975C): as the sequence (Q14671 828-1176 N971M/H972R/Q975G) above, with M144D, R145F, G148C counted along it
sequence,measurement,setting,value
GGCUAGAACUAGUGGAUCCCCCGGCGCCCGGCGGCUCGAGCCCGGGUAAGUGUACAUAGUCUGCAUGCCGCCGGGCGCCAUGCCUGCAGGUCGACUCUAGAAAACAUG,binding signal,PUM1 PUF domain R4-MRG,1.34 log2 enrichment (interaction score)
same,binding signal,PUM1 PUF domain R4-ARR,2.99 log2 enrichment (interaction score)
same,binding signal,PUM1 PUF domain R4-DFC,5.67 log2 enrichment (interaction score)
GGCUAGAACUAGUGGAUCCCCCGGCGCCCGGCGGCUCGAGCCCGGGUAAGUGUAAAUAGUCUGCAUGCCGCCGGGCGCCAUGCCUGCAGGUCGACUCUAGAAAACAUG,binding signal,PUM1 PUF domain R4-MRG,2.56 log2 enrichment (interaction score)
same,binding signal,PUM1 PUF domain R4-RYP,5.03 log2 enrichment (interaction score)
same,binding signal,PUM1 PUF domain R3-VRY,4.24 log2 enrichment (interaction score)
same,binding signal,PUM1 PUF domain R8-KWS,3.68 log2 enrichment (interaction score)
same,binding signal,PUM1 PUF domain R5-THL,4.39 log2 enrichment (interaction score)
GGCUAGAACUAGUGGAUCCCCCGGCGCCCGGCGGCUCGAGCCCGGGUAAGUGUAAGUAGUCUGCAUGCCGCCGGGCGCCAUGCCUGCAGGUCGACUCUAGAAAACAUG,binding signal,PUM1 PUF domain R3-LSA,4.84 log2 enrichment (interaction score)
GGCUAGAACUAGUGGAUCCCCCGGCGCCCGGCGGCUCGAGCCCGGGUAAGCGUAAAUAGUCUGCAUGCCGCCGGGCGCCAUGCCUGCAGGUCGACUCUAGAAAACAUG,binding signal,PUM1 PUF domain R8-KKK,3.81 log2 enrichment (interaction score)
GGCUAGAACUAGUGGAUCCCCCGGCGCCCGGCGGCUCGAGCCCGGGUAAGUGUAUAUAGUCUGCAUGCCGCCGGGCGCCAUGCCUGCAGGUCGACUCUAGAAAACAUG,binding signal,PUM1 PUF domain R4-MRG,1.61 log2 enrichment (interaction score)
same,binding signal,PUM1 PUF domain R4-RYP,2.78 log2 enrichment (interaction score)
same,binding signal,PUM1 PUF domain R4-SNQ,4.52 log2 enrichment (interaction score)
GGCUAGAACUAGUGGAUCCCCCGGCGCCCGGCGGCUCGAGCCCGGGUAAGUGUAAUUAGUCUGCAUGCCGCCGGGCGCCAUGCCUGCAGGUCGACUCUAGAAAACAUG,binding signal,PUM1 PUF domain R3-LSA,2.8 log2 enrichment (interaction score)
